# Measurements: PubChem BioAssay (NCATS)
# Records with an inconclusive call do not appear. Entries that show only a call come without a potency. Values without a mark were called inactive. Calls of active or inactive are those of the source. Calls come from the whole dose curve; as a rule, active = well fitted curve in the direction sought with a large enough effect; inconclusive = small, poorly fitted or top-dose-only effect, or another doubt; inactive = no such curve, though single readings can be large; an effect the other way counts as inactive or inconclusive.
# Experiment: qHTS of pediatric cancer cell lines to identify multiple opportunities for drug repurposing: Confirmatory screen for TC32 cells (AID 1347118);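 note: cells exposed to compound for 48 h before the read; nearly all actives have a fitted effect of over 65% in size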
# Conditions: TC32 Ewing sarcoma cells viability qHTS; series mostly up to 5.01 µM
# Outline: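 Luminescent ATP read-out (CellTiter-Glo) of metabolically active TC32 cells after 48 h exposure. Concentration-response curves came from 11-point (MIPE, 0.78 nM–46 µM) or 8-point (NPC, 0.59 nM–46 µM) primary titrations; follow-up used 11 points.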
# Potency is the fitted concentration of half-maximal effect.
row,Compound,Potency
1,Cc1ccc2nc(N)[nH]c(=O)c2c1Sc1ccncc1,3.29 µM (active)
2,O=c1cc[nH]c(=S)[nH]1,9.27 µM (active)
3,CCCCC/C(C=O)=C\c1ccccc1,6.57 µM (active)
4,C[C@@H]1C[C@H]2[C@@H]3C[C@H](F)C4=CC(=O)C=C[C@]4(C)[C@@]3(F)[C@@H](O)C[C@]2(C)[C@@]1(O)C(=O)CO,23.3 µM (active)
5,O=C(O)CN1C(=O)c2cccc3cccc(c23)C1=O,3.29 µM (active)
6,O=C1N=C(O)CN1/N=C/c1ccc(-c2ccc([N+](=O)[O-])cc2)o1,inactive
7,C[C@](N)(Cc1ccc(O)cc1)C(=O)O,inactive

# Experiment: qHTS of pediatric cancer cell lines to identify multiple opportunities for drug repurposing: Confirmatory screen for MG 63 (6-TG R) cells (AID 1347119); note: nearly all actives have a fitted effect of over 55% in size
# Conditions: MG-63 (6-TG resistant) osteosarcoma viability; series mostly up to 45.9 µM
# Outline: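 Viability after 48 h compound treatment at 37C, 500-1,000 cells/well, read as ATP luminescence with CellTiter-Glo. Primary screens used 11-point (MIPE, 0.78 nM-46 µM) or 8-point (NPC, 0.59 nM-46 µM) final concentrations; follow-up screens used 11-point dilutions.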
Compound,Potency,"activity change, negative = cytotoxicity"
CCN(CC)CCNC(=O)c1cc(Cl)c(N)cc1OC,inactive,–
O=c1cc[nH]c(=S)[nH]1,inactive,–
CCCCC/C(C=O)=C\c1ccccc1,inactive,–
C[C@@H]1C[C@H]2[C@@H]3C[C@H](F)C4=CC(=O)C=C[C@]4(C)[C@@]3(F)[C@@H](O)C[C@]2(C)[C@@]1(O)C(=O)CO,inactive,–
O=C(O)CN1C(=O)c2cccc3cccc(c23)C1=O,20.8 µM (active),–
O=C1N=C(O)CN1/N=C/c1ccc(-c2ccc([N+](=O)[O-])cc2)o1,inactive,–
C[C@](N)(Cc1ccc(O)cc1)C(=O)O,–,15.9% [at 5.01 µM]
